Compound activity (PubChem BioAssay)
Marburg entry inh: Marburg virus entry inhibition. Marburg virus pseudotyped entry inhibition, cell reporter. Potency, µM (titrated, usually from 37.8 µM), actives largely listed as inhibitors. 1.8% of 300,000 active. AID 540276; calls by dose curve; tested in HEK293 cells
Vaccinia mCherry: inhibitors of vaccinia virus infection (mCherry reporter signal); 0.63% of 310,000 active; Vaccinia virus mCherry reporter infection, fluorescence; Potency, µM (titrated, usually from 36.5 µM), usual class: inhibitors; calls by dose curve; tested in A549 cells; further: nearly all actives have a fitted effect of over 35% in size
FMDV inh: blocks foot and mouth disease virus; FMDV antiviral cell-based qHTS; Potency, µM (doses to about 57.9 µM), hits mostly inhibitors; 1.2% of 410,000 active; AID 1159524; calls by dose curve; tested in HEK293T cells; further: read-out not given here; nearly all actives have a fitted effect of over 45% in size
Vaccinia Venus: inhibitors of vaccinia virus (Venus reporter) | Vaccinia virus Venus reporter expression, fluorescence | Potency, µM (top dose mostly 36.5 µM), usual class: inhibitors | 0.46% of 330,000 active; calls by dose curve; tested in A549 cells; further: nearly all actives have a fitted effect of over 30% in size
Lassa entry inh: inhibitors of Lassa virus binding or cell entry; Potency, µM (highest dose often 37.9 µM), usual class: inhibitors; Lassa virus pseudotype entry inhibition, cell reporter; 1.2% of 300,000 active; calls by dose curve; tested in HEK293 cells; further: nearly all actives have a fitted effect of over 50% in size
Sm TGR block: S. mansoni TGR enzyme inhibition | Q962Y6 | purified TGR, DTNB reduction, TNB absorbance 405 nm | Potency, µM (titrated, usually from 114 µM), usual class: inhibitors | 3% of 360,000 active; active means well fitted inhibition curve with a large enough effect; inconclusive means small, poorly fitted or top-dose-only effect; inactive means no such curve, though single readings can be large or run the other way; further: nearly all actives have a fitted effect of over 60% in size
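First, TGR (20 nM dispensed) and NADPH were mixed with compound. Second, a 15 min room-temperature incubation followed. Third, further NADPH and then DTNB were added to start the reaction. Finally, TNB absorbance was monitored kinetically.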
Numbers stand for hits; - = inactive; ? = inconclusive; . = no result shown; [ ] = remark or other dose. Sampled rows, rich in hits. Any-hit rate of the full collection: about 5.4%.

SMILES	Marburg entry inh	Vaccinia mCherry	FMDV inh	Vaccinia Venus	Lassa entry inh	Sm TGR block
CC1Nc2ncnc(N3CCN(c4ccccc4)CC3)c2N(Cc2ccc(Br)cc2)C1=O (stereo not drawn)	.	7.1µM	-	?	.	-
COC(=O)CSc1nnc(CSc2nc(C)cc(C)n2)n1Cc1ccco1	-	.	-	.	-	40µM
O=C(CSc1ncnc2c1cnn2-c1ccccc1Cl)N1CCN(C(=O)c2ccco2)CC1	-	-	35.5µM	-	?	-
COC(=O)c1ccc(C2C=C(c3ccc(Cl)cc3)Nc3nc4ccccc4n32)cc1 (stereo not drawn)	.	-	-	-	?	?
COc1ccc(N2CC(NC(=O)C(c3ccccc3)c3ccccc3)CC2=O)cc1OC (stereo not drawn)	.	-	-	-	-	-
CCc1c(C)nc2ncnn2c1N1CCCC(C(=O)Nc2cc(F)ccc2C)C1 (stereo not drawn)	?	.	35µM	?	-	-
O=C(N/N=C/c1ccc(Cl)cc1Cl)c1ccc(-n2cnnn2)cc1	.	.	-	.	.	-
O=C(NC(=S)NCc1ccccc1)c1ccc(Br)cc1	-	-[7.34 µM]	-	-[7.34 µM]	-	.
CN=c1c([N+](=O)[O-])nn(-c2ccc3c(c2)OCCO3)n1O	.	12.6µM	-	?	.	-
Cc1c([C@@H](Nc2ccccn2)c2ccccc2)c(=O)n(-c2ccccc2)n1C	-	.	.	.	.	.
Cc1ccc(-n2nc(CO)c(C(=O)NCCCCc3ccccc3)n2)cc1	?	-	-	-	-	-
Cc1ccc(CNC(=O)C(CC(C)C)N2Cc3ccccc3C2=O)cc1 (stereo not drawn)	.	-	-	-	-	-
COc1ccc(C(=O)c2sc(Nc3cccc(OC)c3)c(C(=O)Nc3cccc(C)c3C)c2N)cc1	20.6µM	.	-	.	?	-
CC(C)(C)C(=O)Nc1cc(-c2cccc(Br)c2)nn1-c1ccccc1	.	-	?	-	-	-
CCS(=O)(=O)N1N=C(c2ccc(C)cc2)CC1c1cc2ccc(OC)cc2nc1Cl (stereo not drawn)	-	-	-	-	-	-
COc1ccc(-n2ccn(CC(=O)Nc3ccccc3C(F)(F)F)c(=O)c2=O)cc1OC	.	-	-	-	-	-
O=C(COC(=O)CNC(=O)c1ccc(Cl)cc1Cl)Nc1cccc(S(=O)(=O)N2CCCC2)c1	-	-	-	-	-	50µM
COC(=O)CCC(=O)OC1(C)C(=O)C2=CN(CCCCO)C(c3ccc(OC)cc3)=CC2=C(Br)C1=O (stereo not drawn)	.	.	.	.	.	44.7µM
Cc1ccc(S(=O)(=O)CC(=O)Nc2sc3c(c2C#N)CCCC3)cc1	.	-	-	-	-	-
CC(C)(C)C(=O)OC1=CN(Cc2ccccc2)S(=O)(=O)c2ccccc21	-	11µM	-	?	-	-
CC(C)CN(C(=O)c1ccc2c(c1)OCCO2)c1c(N)n(Cc2ccccc2)c(=O)[nH]c1=O	-	-	-	-	-	-
COc1ccc(C(=O)Nc2nc(C)cc(C)n2)cc1	-	-	-	-	-	22.4µM
CCCNC(=O)N1C2=NC(C(=O)OC)=C(C(=O)OC)[C@@H]3Nc4ccccc4[C@]23C[C@H]1C(=O)OC	-	.	.	.	?	.
O=C(Nc1cccc(-c2nc3ccccc3o2)c1)c1ccc(N2C(=O)C3C4C=CC(C4)C3C2=O)cc1 (stereo not drawn)	?	.	32µM	?	?	-
CC(=O)Nc1ccc(NC(=O)CCc2c(C)nc3c(c(C)nn3-c3ccc(C)cc3)c2C)cc1	-	-	-	-	-	-
SMILES	Marburg entry inh	Vaccinia mCherry	FMDV inh	Vaccinia Venus	Lassa entry inh	Sm TGR block
Cc1cc(C(=O)NCC2CCC3(CCN(Cc4ccc5ccccc5c4)CC3)O2)n(C)n1 (stereo not drawn)	.	-	-	-	.	.
Cc1cccc(N2CCN(C(=O)c3cccn4c(=O)c5cc(Cl)ccc5nc34)CC2C)c1 (stereo not drawn)	.	-	-	-	-	-
COc1ccccc1CNc1nc(NCc2cccs2)nc2ccsc12	.	-	?	-	.	.
O=C(COc1ccc(C(=O)c2ccc(F)cc2)cc1)Nc1cccc(S(=O)(=O)N2CCOCC2)c1	-	-	32µM	-	?	.
COc1ccc(C2CC(c3cccs3)=NN2C(=O)CCl)cc1OC (stereo not drawn)	?	?	?	-	?	4.5µM
CC1CCN(CCCn2c(SCC(=O)Nc3ccccc3Cl)nc3ccccc3c2=O)CC1	?	-	-	-	6.3µM	-
COc1ccc(C(=O)N/N=C/c2ccc(N(C)c3ccccc3)cc2)cc1	.	.	32µM	.	.	.
Clc1cccc(C2CCN(Cc3nc(COc4ccccc4)no3)C2)c1 (stereo not drawn)	-	-	-	-	-	35.5µM
CC[C@@]12C=C(C=Cc3ccccc3)[C@](CC)(C1)[C@H](c1ccccc1)CC2=O	-	.	.	.	.	.
Cc1cnc(NC(=O)c2ccc(OCC3CCCO3)cc2)s1 (stereo not drawn)	?	-	-	-	1.78µM	-
Cc1c(C(=O)NCC2(N3CCOCC3)CCCCCC2)cnn1-c1nccc(-c2ccccc2F)n1	.	-	-	-	.	.
CC1=N/C(=C/c2ccco2)C(=O)O1	-	-	-	-	-	28µM
CCOC(=O)c1cc2c(=O)n3ccccc3nc2n(CCCOC)c1=NC(=O)c1cc2ccccc2o1	-	-	-	-	-	-
O=C(Nc1sc2c(c1C(=O)O)CCCCC2)c1ccco1	?	.	-	.	?	-
O=C(CSc1ccccn1)Nc1nc2ccccc2s1	?	-	-	-	-	-
Cc1nn(-c2ccccc2)c(C)c1C(=O)OCC(=O)c1c(N)n(CC(C)C)c(=O)n(C)c1=O	?	.	31.6µM	.	6.51µM	-
COc1cc(/C=C/C(=O)O)ccc1O	.	-	-	?	.	.
O=C(NCc1ccccc1Cl)c1ccc2c(O)c(S(=O)(=O)c3ccccc3)c(=O)[nH]c2c1	.	-	-	-	-	-
O=C1C=C(NCCc2cc(Br)c(O)c(Br)c2)C(=O)c2ncccc21	?	?	10µM	?	2.8µM	.
CN1CCN(Cc2c(O)ccc3cc(Br)ccc23)CC1	?	?	-	-	-	3.5µM
C=CCN1C(=O)[C@@]2(CC(C)=CC[C@@H](C)O2)c2c(Br)cccc21	-	.	.	.	.	.
Cc1ccc(Sc2c(C)nn(C(=O)c3ccc(Br)cc3)c2C)cc1	-	-	-	-	-	-
Fc1ccc(NC(=S)Nc2cccc(Cl)c2)cc1	-	.	-	.	-	?
Cc1ccc2c(c1)N(C(=O)N1CCC(C(=O)NCc3ccccc3C)CC1)CC(C)O2 (stereo not drawn)	.	-	?	-	-	-
Cn1nc(-c2ccccc2)nc1-c1ccccc1	.	-	-	-	.	-
SMILES	Marburg entry inh	Vaccinia mCherry	FMDV inh	Vaccinia Venus	Lassa entry inh	Sm TGR block
CCOc1ccccc1CN1CCN(Cc2ccc3cccc(OC)c3n2)CC1CCO (stereo not drawn)	.	.	-	.	.	25µM
O=C(NC(=S)Nc1ccccn1)c1ccc(-c2ccccc2)cc1	?	11.2µM	-	-	-	-
N#Cc1ccc(C#Cc2ccc3oc4ccccc4c(=O)c3c2)cc1	.	-	-	-	.	.
COc1cc2c(cc1OC)Cc1cc(OC)c(OC)cc1Cc1cc(OC)c(OC)cc1C2	.	-	-	-	.	.
Cc1ccc(CN2C(=O)C3(c4ccccc42)N(c2cccc(C(F)(F)F)c2)C(=O)CS3(=O)=O)cc1 (stereo not drawn)	.	-	?	-	-	-
Cc1ccc(C=C2C(=O)c3ccccc3C2=O)s1	-	-	-	-	-	-
O=S(=O)(CCSc1ccccn1)c1nc2ccccc2s1	?	-	?	-	-	0.79µM
CC(=O)Nc1ccc(NC(=O)CCc2nc3cccnc3n2Cc2cccs2)cc1	-	-	-	-	-	-
Cc1nc2c(-c3ccc(F)cc3)cnn2c(N)c1-c1ccc(F)cc1	5µM	-	?	?	-	-
COc1ccccc1C(CNC(=S)NCc1ccccc1)N1CCCC1 (stereo not drawn)	5.6µM	-	-	-	-	-
O=C(O)Cc1ccc(NC(=O)c2ccc3c(c2)C(=O)N(CC2CCCO2)C3=O)cc1 (stereo not drawn)	-	-	-	-	-	-
